The values that follow come from PubChem BioAssay (Tox21).

The nature of test [1]: qHTS assay to identify small molecule antagonists of the androgen receptor (AR) signaling pathway using the MDA cell line in the presence of 0.5 nM R1881 - cell viability counter screen (AID 1259242). Also: nearly all actives have a fitted effect of over 45% in size. Also: potency is read from the fitted curve at half-maximal effect. In a few lines:
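Viability of MDA-kb2 cells was multiplexed with the luciferase AR readout; after 16 hr with compounds and R1881 at 0.5 nM final, CellTiter-Fluor fluorescence was recorded.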

For test [2], the target named is Estrogen receptor (Homo sapiens) (UniProt P03372). Briefly: qHTS assay to identify small molecule antagonists of the estrogen receptor alpha (ER-alpha) signaling pathway using the BG1 cell line in the presence of 0.1 nM 17-beta-estradiol (AID 1259244). Also: nearly all actives have a fitted effect of over 50% in size. The method, boiled down: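 Estradiol at 0.1 nM (final) stimulates the endogenous ER-alpha of VM7Luc4E2 cells carrying an ERE-driven luciferase; compounds are co-incubated 22 h at 37C and luciferase output quantified by luminescence.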
Chain of Estrogen receptor (Homo sapiens) (P03372 whole entry, looked up): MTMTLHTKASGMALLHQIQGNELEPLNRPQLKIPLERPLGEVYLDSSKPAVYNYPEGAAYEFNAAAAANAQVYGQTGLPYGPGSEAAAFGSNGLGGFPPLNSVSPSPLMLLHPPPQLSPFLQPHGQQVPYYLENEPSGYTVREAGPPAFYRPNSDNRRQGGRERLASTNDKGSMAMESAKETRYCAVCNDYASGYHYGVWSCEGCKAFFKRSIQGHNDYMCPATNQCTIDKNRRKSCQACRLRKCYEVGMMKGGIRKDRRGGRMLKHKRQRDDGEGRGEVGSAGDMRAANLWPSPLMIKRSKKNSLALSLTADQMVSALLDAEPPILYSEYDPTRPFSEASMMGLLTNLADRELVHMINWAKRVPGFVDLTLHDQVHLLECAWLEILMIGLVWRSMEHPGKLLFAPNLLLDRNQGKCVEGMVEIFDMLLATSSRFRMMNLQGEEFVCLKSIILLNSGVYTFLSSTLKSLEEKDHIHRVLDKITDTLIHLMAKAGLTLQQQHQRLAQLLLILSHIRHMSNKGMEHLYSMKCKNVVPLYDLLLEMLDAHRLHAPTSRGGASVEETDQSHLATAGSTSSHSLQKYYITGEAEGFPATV

Test [3] is described as follows: qHTS assay to identify small molecule HDAC inhibitors (AID 1259364).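 Also: wild-type HCT-116 cells with endogenous class I/II HDAC activity; top concentration of the series differs between compounds; nearly all actives have a fitted effect of over 45% in size.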 In a few lines: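 Read-out: luminescence of HDAC-Glo I/II reagent, 30 min RT, reflecting class I/II deacetylase activity in whole HCT-116 cells pre-exposed 2 h to DMSO-dissolved compounds.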
Test [4] can be described thus: qHTS assay to identify small molecule HDAC inhibitors - cell viability counter screen (AID 1259365). Also: series mostly up to about 92 µM; nearly all actives have a fitted effect of over 50% in size. The method, boiled down:
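Cytotoxicity was gauged in wild-type HCT-116 cells after a brief 2hr treatment with DMSO-dissolved compounds at 37C and 5% CO2, using CellTiter-Glo luminescence developed for 30min at room temperature.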

The nature of test [5]: qHTS assay to identify small molecule agonists of the sonic hedgehog signaling (Shh) pathway - cell viability counter screen (AID 1259366). Also: nearly all actives have a fitted effect of over 50% in size. Also: potency is read from the fitted curve at half-maximal effect. In a few lines:
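Stable Gli1-Luc NIH/3T3 clone, 2,000 cells/well. Compound exposure 24hr at 37C. Read-out: CellTiter-Fluor fluorescence.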

A short description of test [6]: qHTS assay to identify small molecule agonists of the sonic hedgehog signaling (Shh) pathway (AID 1259368; calls by dose curve;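 also: NIH/3T3-derived 3T3Gli1-Luc cells carrying a stable Gli1-driven firefly luciferase reporter; series mostly up to about 92 µM; nearly all actives have a fitted effect of over 15% in size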). In a few lines: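 A Gli1 transcriptional response element controlled firefly luciferase in 3T3Gli1-Luc cells. Compounds and a positive control were added 4 hr after plating, and cells were incubated a further 24 hr at 37 C before luminescence detection.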
Test [7] in a line: qHTS assay to identify small molecule antagonists of the sonic hedgehog signaling (Shh) pathway (AID 1259369; calls by dose curve; also: nearly all actives have a fitted effect of over 45% in size; also: potency is read from the fitted curve at half-maximal effect). In a few lines: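 For antagonist detection, the reporter line received test compounds together with conditioned medium, incubated 24hr at 37 C, 5% CO2, then luminescence was recorded following 30min room-temperature luciferase reagent incubation.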
A short description of test [8]: qHTS assay to identify small molecule agonists of the estrogen receptor beta (ER-beta) signaling pathway - cell viability counter screen (AID 1259380). Also: nearly all actives have a fitted effect of over 30% in size. Also: potency is read from the fitted curve at half-maximal effect. In a few lines:
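CellTiter-Glo read, 30 min RT, same wells as bla assay; cells ER-beta-UAS-bla HEK293T; 16 hr compound, 37C; medium 2% charcoal-stripped FBS.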

Test [9] addresses Androgen receptor (Homo sapiens) (UniProt P10275). Kind of test: qHTS assay to identify small molecule agonists of the androgen receptor (AR) signaling pathway in the presence of an antagonist (AID 1259381; calls by dose curve; also: nearly all actives have a fitted effect of over 15% in size; also: potency is read from the fitted curve at half-maximal effect). In a few lines:
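Test compounds at 15 concentrations were incubated for 16hr with MDA-kb2 reporter cells in presence of 3.0uM nilutamide (final). Signal: ONE-Glo luciferase luminescence.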

Test [10] is described as follows: qHTS assay to identify small molecule antagonists of the estrogen receptor beta (ER-beta) signaling pathway - cell viability counter screen (AID 1259382). Also: nearly all actives have a fitted effect of over 55% in size. Also: potency is read from the fitted curve at half-maximal effect. The method, boiled down:
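In this multiplexed counter screen, cells were seeded at 2,000 per well in medium with 2% charcoal-stripped FBS and incubated 6 hr before compound and 1nM final E2 were added. Sixteen hours later, ATP-based luminescence reported viability.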

Test [11] in a line: qHTS assay to identify small molecule agonists or antagonists of the thyroid stimulating hormone receptor (TSHR) signaling pathway - wild type cell line counter screen (AID 1259384; calls by dose curve). The method, boiled down: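 Counter screen in untransfected Hek293: compounds (15-point titration, triplicate) plus phosphodiesterase inhibitor Ro20-1724 added after 18 h plating; 30 min RT. Intracellular cAMP via competitive d2/cryptate immunoassay, 1 h incubation.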

The nature of test [12]: qHTS assay to identify small molecule antagonists of the sonic hedgehog signaling (Shh) pathway - cell viability counter screen (AID 1259367). Also: nearly all actives have a fitted effect of over 55% in size. Also: potency is read from the fitted curve at half-maximal effect. In a few lines: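 Using CellTiter-Fluor, viability of Gli1-Luc reporter 3T3 cells is read by fluorescence in the wells used for the Shh luciferase assay. Treatment lasts 23 hr with conditioned medium, then reagent 1 hr at 37C.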
Test [13] is described as follows: qHTS assay to identify small molecule agonists of the androgen receptor (AR) signaling pathway in the presence of an antagonist - cell viability counter screen (AID 1259379). Also: nearly all actives have a fitted effect of over 25% in size. Also: potency is read from the fitted curve at half-maximal effect. The method, boiled down: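 Seed MDA-kb2 at 3,000 cells/well; incubate 5 hr, 37C, 0% CO2. Add nilutamide to 3.0uM final, then pin compounds at 15 concentrations. Incubate 16 hr. Add CellTiter-Fluor at 15 hr, read fluorescence after 1 hr.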

The target of test [14] is Estrogen receptor (Homo sapiens) (UniProt P03372). Kind of test: qHTS assay to identify small molecule agonists of the estrogen receptor alpha (ER-alpha) signaling pathway in the presence of an antagonist (AID 1259383; calls by dose curve; also: top concentration of the series differs between compounds; nearly all actives have a fitted effect of over 15% in size). The method, boiled down:
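Stably transfected VM7Luc4E2 reporter cells, kept 5 days in charcoal-stripped serum, received ICI-182,780 at 10.0nM final before compound addition. Following 22hr incubation at 37C and 5% CO2, luciferase signal was read by luminescence.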

Test [15] is described as follows: qHTS assay to identify small molecule agonists of the estrogen receptor alpha (ER-alpha) signaling pathway in the presence of an antagonist - cell viability counter screen (AID 1259386).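 Also: cells exposed to compounds for 22 h at 37 °C before the viability read; nearly all actives have a fitted effect of over 30% in size.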 Also: potency is read from the fitted curve at half-maximal effect. The method, boiled down:
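Viability counter screen using VM7Luc4E2 (full-length ER-alpha, four ERE-luciferase). The cells were treated with compounds alongside ICI-182,780 10.0nM for 22hr, and live-cell protease fluorescence was quantified with CellTiter-Fluor.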

Test [16] is described as follows: qHTS assay to identify small molecule phospholipidosis (PLD) inducers (AID 1259344; active = well fitted curve in the direction sought with a large enough effect; an effect the other way counts as inactive or inconclusive). The method, boiled down:
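Fluorescent phospholipid staining (LipidTOX Red) measured by automated microscopy in fixed HepG2 cells after 24 h treatment; nuclei counterstained with Hoechst 33342; amiodarone as reference inducer.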

Test [17] addresses Estrogen receptor beta (Homo sapiens) (UniProt Q92731). Kind of test: qHTS assay to identify small molecule agonists of the estrogen receptor beta (ER-beta) signaling pathway (AID 1259377; active = well fitted activation curve with a large enough effect in the signal ratio in the repeat runs, not every such curve was filed as active; the % refers to the signal ratio). The method, boiled down:
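Measured by fluorescence intensity from a B/G FRET beta-lactamase substrate (2 h, room temperature) in ER-beta-UAS-bla HEK293T cells treated with DMSO-dissolved compounds for 16 hr at 37C and 5% CO2.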

For test [18] the target is unchanged. Briefly: qHTS assay to identify small molecule antagonists of the estrogen receptor beta (ER-beta) signaling pathway (AID 1259378; active = well fitted inhibition curve with a large enough effect in the signal ratio in the repeat runs, not every such curve was filed as active; the % refers to the signal ratio). The method, boiled down: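 Antagonist mode: compounds added to beta-lactamase reporter HEK293T ER-beta-UAS cells stimulated with E2 (1nM final), 16 hr at 37C. LiveBLAzer B/G FRET substrate, 2 hours room temperature, fluorescence read-out.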

Test [19] has as its target Thyrotropin receptor (Homo sapiens) (UniProt P16473). Kind of test: qHTS assay to identify small molecule antagonists of the thyroid stimulating hormone receptor (TSHR) signaling pathway (AID 1259385; calls by dose curve; also: nearly all actives have a fitted effect of over 20% in size). The method, boiled down:
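Antagonist mode: compound-treated TSHR-expressing HEK293 cells were stimulated with 1.5 ng/mL TSH (final) in presence of Ro20-1724 for 30 min at RT. HTRF cAMP detection after 1 h; each compound tested at 15 concentrations, triplicate.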

Molecules are shown by their SMILES. Unmarked numbers belong to inactive results. Records with an inconclusive call do not appear. Active and inactive are the calls of the source. Unless noted, calls follow the shape of the dose curve; as a rule, active = well fitted curve in the direction sought with a large enough effect in the repeat runs; inconclusive = weak or mixed curves; inactive = no such curve, though single readings can be large; an effect the other way counts as inactive or inconclusive.

Chain of Thyrotropin receptor (Homo sapiens) (P16473 whole entry, looked up): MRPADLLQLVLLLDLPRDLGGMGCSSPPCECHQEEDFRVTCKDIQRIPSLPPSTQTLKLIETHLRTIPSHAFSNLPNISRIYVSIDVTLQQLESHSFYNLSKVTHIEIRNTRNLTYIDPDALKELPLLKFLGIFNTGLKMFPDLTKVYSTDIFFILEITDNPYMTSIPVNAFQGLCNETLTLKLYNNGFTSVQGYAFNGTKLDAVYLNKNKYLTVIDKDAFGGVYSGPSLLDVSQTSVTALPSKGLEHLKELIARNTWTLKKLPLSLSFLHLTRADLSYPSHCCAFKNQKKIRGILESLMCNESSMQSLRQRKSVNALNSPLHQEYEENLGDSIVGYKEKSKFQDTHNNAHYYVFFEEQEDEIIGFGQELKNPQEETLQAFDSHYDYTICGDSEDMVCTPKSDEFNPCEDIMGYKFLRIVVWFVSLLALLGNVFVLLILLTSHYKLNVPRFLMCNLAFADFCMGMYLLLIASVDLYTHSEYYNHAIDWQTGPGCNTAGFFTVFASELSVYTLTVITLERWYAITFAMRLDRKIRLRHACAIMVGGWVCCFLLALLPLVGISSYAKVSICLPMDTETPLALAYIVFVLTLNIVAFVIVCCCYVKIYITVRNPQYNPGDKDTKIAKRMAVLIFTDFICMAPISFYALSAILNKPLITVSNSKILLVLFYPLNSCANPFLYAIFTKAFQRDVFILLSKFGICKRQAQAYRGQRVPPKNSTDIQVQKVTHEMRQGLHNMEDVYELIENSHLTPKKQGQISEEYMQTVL
Chain of Estrogen receptor beta (Homo sapiens) (Q92731 whole entry, looked up): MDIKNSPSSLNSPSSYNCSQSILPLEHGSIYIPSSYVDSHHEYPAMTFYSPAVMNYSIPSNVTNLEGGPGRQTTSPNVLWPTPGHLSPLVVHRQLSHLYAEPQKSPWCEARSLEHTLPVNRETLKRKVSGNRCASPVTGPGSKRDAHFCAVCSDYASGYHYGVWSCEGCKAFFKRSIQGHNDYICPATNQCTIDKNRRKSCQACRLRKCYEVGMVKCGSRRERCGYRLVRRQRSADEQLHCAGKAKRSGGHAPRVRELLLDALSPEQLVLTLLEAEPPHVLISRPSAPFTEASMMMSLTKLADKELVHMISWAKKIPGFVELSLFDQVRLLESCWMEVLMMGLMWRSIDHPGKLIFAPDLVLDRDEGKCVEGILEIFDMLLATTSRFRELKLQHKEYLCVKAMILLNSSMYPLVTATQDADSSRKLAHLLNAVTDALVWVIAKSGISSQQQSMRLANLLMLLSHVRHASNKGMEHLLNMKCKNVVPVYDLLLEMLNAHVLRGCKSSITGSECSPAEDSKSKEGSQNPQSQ
Chain of Androgen receptor (Homo sapiens) (P10275 whole entry, looked up): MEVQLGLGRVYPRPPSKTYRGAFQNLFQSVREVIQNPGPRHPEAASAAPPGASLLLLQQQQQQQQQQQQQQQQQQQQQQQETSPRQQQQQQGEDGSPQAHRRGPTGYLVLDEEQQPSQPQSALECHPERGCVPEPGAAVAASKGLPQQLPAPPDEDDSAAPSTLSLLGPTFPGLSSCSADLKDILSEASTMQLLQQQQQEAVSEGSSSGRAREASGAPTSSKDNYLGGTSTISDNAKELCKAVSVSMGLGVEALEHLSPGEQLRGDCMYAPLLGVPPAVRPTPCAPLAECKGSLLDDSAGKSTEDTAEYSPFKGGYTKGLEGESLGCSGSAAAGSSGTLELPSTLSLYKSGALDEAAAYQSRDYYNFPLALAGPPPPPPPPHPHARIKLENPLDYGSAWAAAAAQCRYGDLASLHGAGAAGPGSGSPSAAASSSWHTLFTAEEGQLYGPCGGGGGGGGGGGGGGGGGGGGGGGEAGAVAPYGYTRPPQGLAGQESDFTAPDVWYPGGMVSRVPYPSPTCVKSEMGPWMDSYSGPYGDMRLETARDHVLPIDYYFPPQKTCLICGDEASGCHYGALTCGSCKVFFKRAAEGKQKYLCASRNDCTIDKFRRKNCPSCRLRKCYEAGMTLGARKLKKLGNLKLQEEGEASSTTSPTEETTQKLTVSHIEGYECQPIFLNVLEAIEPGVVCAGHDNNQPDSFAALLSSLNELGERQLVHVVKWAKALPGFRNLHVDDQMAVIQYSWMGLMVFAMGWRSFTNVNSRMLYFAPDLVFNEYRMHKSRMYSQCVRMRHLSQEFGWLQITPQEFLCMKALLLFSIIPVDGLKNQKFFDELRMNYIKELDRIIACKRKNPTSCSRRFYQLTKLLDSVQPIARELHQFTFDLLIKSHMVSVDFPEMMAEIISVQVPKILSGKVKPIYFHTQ

Turning to `C[C@]12CC[C@H]3C(=CCc4cc(O)ccc43)[C@@H]1CCC2=O`, the Potency result in test [1], in test [2], in test [3], in test [4], in test [5] and in test [6] was “inactive” in each case. The Potency in test [7] was 21.7 µM (active); in [8] it was 27.3 µM (active); in test [9] it was 5.45 µM (active); in test [10], 30.6 µM (active). In addition, the outcome in [11] was inactive.

`CC(O)C#CC(C)O` (stereo not drawn): the Potency entry in test [1], in [2], in test [6], in test [13], in test [14] and in test [15] was “inactive” each time. Moreover, the Potency in [5] was 53.9 µM (active); in test [12] it was 60.5 µM (active); in test [7], 24.1 µM (active). The result in [11] was inactive.

Take `C/C=C/C=N/NC(=O)c1ccncc1`: the Potency result in [1], in test [16], in test [3], in test [4], in test [6] and in test [7] was “inactive” throughout. The Potency entry in test [17], in test [13], in test [8], in [10] and in test [15] was “inactive” each time. Moreover, the Potency in [12] is 26.6 µM (active). For the same molecule, the call in [11] was inactive.

Consider `O=C1c2c(O)ccc(O)c2C(=O)c2c(NCCNCCO)ccc(NCCNCCO)c21`, for which the Potency was 21.1 µM (active) in test [1]; 21.1 µM (active) in [5]; 23.7 µM (active) in test [12]; 0.0473 µM (active) in test [7]; 11.9 µM (active) in test [13]; 26.6 µM (active) in test [15]. Moreover, the Potency entry in [16], in test [3], in [4], in test [6], in [17] and in test [8] was “inactive” each time. Also, the Potency result in test [9] and in [10] was “inactive” each time.

On to `CC(C)c1ccc(O)c(C(C)C)c1`, for which the Potency entry in test [1], in test [3], in [4], in [5], in test [12] and in test [6] was “inactive” throughout. Moreover, the Potency entry in test [7], in test [17], in test [18], in test [13], in test [10] and in test [14] was “inactive” throughout. Also, the Potency entry in test [19] and in [15] was “inactive” in each case. Further, in test [11], the result was inactive.

As for `CC(C)OC(=O)c1cc(C(=O)OC(C)C)cc([N+](=O)[O-])c1`, the Potency entry in [1], in test [16], in test [4], in [12], in test [6] and in [18] was “inactive” throughout. The Potency result in test [13] and in [19] was “inactive” each time. In addition, the result in [11] was inactive.

`O=C(O)CCn1c2c(c3ccccc31)C[C@H](NS(=O)(=O)c1ccc(F)cc1)CC2`: the Potency entry in test [1], in [16], in test [3], in test [4], in test [5] and in test [12] was “inactive” in each case. The Potency result in test [6], in test [7], in [13], in test [8], in [10] and in [15] was “inactive” throughout.

In the case of `CC[N+](CC)(CC)Cc1ccccc1`, the Potency result in test [1], in test [2], in [3], in test [5], in [12] and in test [6] was “inactive” in each case. Further, the Potency result in [7], in test [18], in test [13], in test [8], in test [10] and in [14] was “inactive” each time. The Potency result in [15] was “inactive”.

Regarding `Cc1cncc(C)c1`, the Potency entry in test [1], in test [2], in test [3], in test [5], in [12] and in [6] was “inactive” in each case. The Potency entry in test [7], in [17], in [18], in test [13], in test [8] and in test [10] was “inactive” throughout. In addition, the Potency entry in [14], in [19] and in test [15] was “inactive” throughout. For the same molecule, the outcome in test [11] was inactive.
